This is part of a sample that, as a whole, favours compounds with a hit. Of some 83,000 tested, about 20% had one in any assay.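 The endpoint reported here, percent growth, reads 100 for growth as untreated, 0 for no net growth and -100 for all cells dead.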 A number with no mark means an inactive call. The source made the active and inactive calls. Rule for the calls: active = growth percent below 10; inactive = the rest.

Among the test systems are DU-145 prostate; K-562 leukemia; MALME-3M melanoma; MDA-MB-231 breast; RXF 393 renal; SF-268 CNS; SF-295 CNS; SF-539 CNS; UACC-257 melanoma; M14 melanoma; HCT-15 colon; HT29 colon; SNB-75 CNS; SNB-19 CNS; U251 CNS; PC-3 prostate; SK-MEL-5 melanoma; UACC-62 melanoma; SK-MEL-28 melanoma; LOX IMVI melanoma.
What all share (test): NCI-60 one-dose screen, 48 h (100 = growth as untreated, 0 = no growth, -100 = all killed)
What all share (conditions): 10 µM unless noted

As for `O=C(Nc1cc(F)cc2cccnc12)c1cnc(N2CCNCC2)cn1`, the growth in the test on DU-145 prostate was 75.2%; in the test with K-562 leukemia, 19.8%; in the test on MALME-3M melanoma it was 59.6%; in the test on MDA-MB-231 breast, 71.8%; with RXF 393 renal, 54.1%; in the test with SF-268 CNS, 77.4%. For the same compound, the growth in the test on SF-295 CNS was 89.3%; with SF-539 CNS, 85.5%; in the test on UACC-257 melanoma, 88%; in the test on M14 melanoma, 86.1%; in the test with HCT-15 colon, 40.5%; in the test on HT29 colon, 36.8%. Moreover, the growth in the test with SNB-75 CNS was 82.7%; in the test with SNB-19 CNS, 87.7%; in the test on U251 CNS it was 63.6%; in the test with PC-3 prostate, 63%; in the test on SK-MEL-5 melanoma, 91.1%; in the test with UACC-62 melanoma, 101%. Besides, in the test on SK-MEL-28 melanoma, the growth was 97.4%.
`COc1ccc2nc3c(cc2c1)C(=O)CC(c1ccccc1)C3` (stereo not drawn): the growth in the test on DU-145 prostate was 1.12% (active); in the test on K-562 leukemia, 13.2%; in the test on MALME-3M melanoma, 47.7%; in the test with MDA-MB-231 breast it was 54.6%; in the test on RXF 393 renal it was -2.76% (active); with SF-268 CNS, 53.9%. Besides, the growth in the test on SF-295 CNS was 31%; in the test with SF-539 CNS, 7.92% (active); with UACC-257 melanoma it was 82.9%; with M14 melanoma it was 9.28% (active); in the test on HCT-15 colon, 24.8%; in the test on HT29 colon, 9.97% (active). Further, the growth in the test with SNB-75 CNS was -9.09% (active); in the test with SNB-19 CNS it was 34.3%; with U251 CNS, 45%; with PC-3 prostate, 28.8%; with SK-MEL-5 melanoma, 30.2%; in the test with UACC-62 melanoma, 36.9%. In addition, in the test on SK-MEL-28 melanoma, the growth was 54.6%.
`COC(=O)[C@]1(C)CC[C@]2(C)CC[C@]3(C)C(=CC(=O)[C@@H]4[C@@]5(C)CCC(=O)NC(C)(C)[C@@H]5CC[C@]43C)[C@@H]2C1`: the growth in the test on DU-145 prostate was -24.1% [100 µM] (active); in the test on K-562 leukemia, 4.37% [100 µM] (active); in the test on MALME-3M melanoma, -76.4% [100 µM] (active); with MDA-MB-231 breast it was -80.2% [100 µM] (active); in the test on RXF 393 renal, -85.5% [100 µM] (active); in the test with SF-268 CNS it was -55.3% [100 µM] (active). Also, the growth in the test with SF-295 CNS was -70.6% [100 µM] (active); in the test with SF-539 CNS it was -85% [100 µM] (active); in the test with UACC-257 melanoma, -30.3% [100 µM] (active); in the test on M14 melanoma, -39.1% [100 µM] (active); in the test on HCT-15 colon, -19.6% [100 µM] (active); in the test on HT29 colon it was -55% [100 µM] (active). In addition, the growth in the test on SNB-75 CNS is -83.3% [100 µM] (active); with SNB-19 CNS it was -89.8% [100 µM] (active); in the test with U251 CNS, -89.2% [100 µM] (active); in the test with PC-3 prostate it was -65.8% [100 µM] (active); in the test on SK-MEL-5 melanoma, -94% [100 µM] (active); in the test on UACC-62 melanoma, -88.9% [100 µM] (active). Also, the growth with SK-MEL-28 melanoma was -67.3% [100 µM] (active).
In the case of `CC1Cc2c(Cl)ncnc2N(C)c2ccc(O)cc21` (stereo not drawn), the growth is 108% with DU-145 prostate; 89.6% in the test with K-562 leukemia; 53.4% in the test with MALME-3M melanoma; 21.1% with MDA-MB-231 breast; 32.1% with RXF 393 renal; 29.1% in the test with SF-268 CNS. The growth is 49.7% in the test with SF-295 CNS; 34.6% in the test with SF-539 CNS; 33.9% in the test on UACC-257 melanoma; 21.9% with M14 melanoma; 67.3% with HCT-15 colon; 74.7% in the test with HT29 colon. In addition, the growth is 85% with SNB-75 CNS; 44.4% with SNB-19 CNS; 36% in the test on U251 CNS; 31.4% in the test with PC-3 prostate; -78.9% (active) in the test with SK-MEL-5 melanoma; 33.8% in the test on UACC-62 melanoma. Moreover, in the test with SK-MEL-28 melanoma, the growth is 27.8%.
For the compound `N#Cc1c(Cl)nc(SCC2CO2)nc1-c1ccccc1` (stereo not drawn), the growth was 123% in the test with DU-145 prostate; 128% in the test with K-562 leukemia; 85.1% with MALME-3M melanoma; 118% in the test with MDA-MB-231 breast; 101% with RXF 393 renal; 116% in the test on SF-268 CNS. The growth with SF-295 CNS is 117%; in the test on SF-539 CNS, 105%; with UACC-257 melanoma it was 39.9%; in the test on M14 melanoma it was 98.5%; in the test with HCT-15 colon it was 110%; in the test with HT29 colon, 111%. Further, the growth is 95.6% in the test on SNB-75 CNS; 106% in the test on SNB-19 CNS; 104% in the test with U251 CNS; 110% in the test with PC-3 prostate; 107% in the test on SK-MEL-5 melanoma; 107% in the test on UACC-62 melanoma. The growth in the test with SK-MEL-28 melanoma was 114%.
In the case of `COc1cc(C(=O)/C=C/c2c(-c3ccc(F)cc3)nc3sccn23)cc(OC)c1OC`, the growth with DU-145 prostate is 27.4%; in the test on K-562 leukemia, 39.1%; in the test with MALME-3M melanoma, 33.6%; in the test on MDA-MB-231 breast, 51%; in the test with RXF 393 renal it was -50.6% (active); in the test on SF-268 CNS it was 25.4%. Moreover, the growth with SF-295 CNS was 3.82% (active); with SF-539 CNS it was -57.9% (active); in the test with UACC-257 melanoma, 39.9%; in the test with M14 melanoma it was 35.3%; with HCT-15 colon, 27.8%; in the test with HT29 colon, 5.08% (active). Besides, the growth with SNB-75 CNS is 32.3%; in the test with SNB-19 CNS, 10%; in the test on U251 CNS it was 5.59% (active); in the test with PC-3 prostate, 19.9%; with SK-MEL-5 melanoma it was -50.5% (active); in the test on UACC-62 melanoma it was 23.3%. Further, the growth is 15.6% with LOX IMVI melanoma and 52.2% in the test on SK-MEL-28 melanoma.
In the case of `ClC1=C(Cl)C(Cl)=C(Cl)C1=Cc1ccccc1`, the growth in the test with DU-145 prostate was -76.4% (active); in the test on K-562 leukemia, 1.01% (active); in the test on MALME-3M melanoma, -53.7% (active); with MDA-MB-231 breast it was -21% (active); in the test on RXF 393 renal it was -91.4% (active); with SF-268 CNS, -44.9% (active). For the same compound, the growth in the test on SF-295 CNS is -30.1% (active); with SF-539 CNS, -43.6% (active); with UACC-257 melanoma, -66.7% (active); with M14 melanoma, -93.1% (active); in the test on HCT-15 colon, -55.1% (active); in the test with HT29 colon it was -30.1% (active). Moreover, the growth in the test with SNB-75 CNS is -77% (active); in the test on SNB-19 CNS it was -16.8% (active); with U251 CNS, -50.3% (active); with PC-3 prostate it was -10.3% (active); with SK-MEL-5 melanoma, -95.8% (active); in the test on UACC-62 melanoma it was -77% (active). Further, the growth with SK-MEL-28 melanoma was -87.5% (active).
In the case of `CCOc1ccccc1/C=N\Nc1ccc(S(=O)(=O)c2ccc(N/N=C/c3ccccc3OCC)cc2)cc1`, the growth with DU-145 prostate was 109%; with K-562 leukemia, 87.9%; in the test on MALME-3M melanoma it was 98%; with MDA-MB-231 breast it was 87.8%; in the test on RXF 393 renal, 112%; with SF-268 CNS, 88.3%. Further, the growth with SF-295 CNS was 92.9%; with SF-539 CNS, 90.8%; with UACC-257 melanoma, 100%; with M14 melanoma it was 96.9%; with HCT-15 colon, 82.9%; with HT29 colon, 108%. Moreover, the growth was 80.8% in the test with SNB-75 CNS; 93.5% with SNB-19 CNS; 94.8% in the test on U251 CNS; 87% in the test on PC-3 prostate; 100% in the test with SK-MEL-5 melanoma; 85% in the test on UACC-62 melanoma. The growth in the test on SK-MEL-28 melanoma was 100%.

For the origin of these results see PubChem BioAssay (NCI).
